Reference: PubChem BioAssay AID493131 (Broad Institute, 2011)
Among all 340,000 compounds or so, about 3,300 (0.97%) were called active.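 Rule for the calls: active = mean activation above about 17%, with every replicate also reaching it (limit read from the data, passing the limit was not always enough); inconclusive = only one of the two conditions met; inactive = the rest.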 Only a selection was taken, and actives are over-represented in it overall.

The compounds below were run against Protein FosB (Mus musculus) (UniProt P13346) (assay: activators of delta FosB homodimer, primary screen, biochemical, fluorescence polarization, TAMRA-CDK5 oligo, single point (AID 493131;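 note: fluorescence polarization rise as delta FosB binds a TAMRA Cdk5 AP-1 oligo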)). Details: purified delta FosB, at 25 µM, stronger effect = higher value.
Chain of Protein FosB (Mus musculus) (P13346 whole entry, looked up): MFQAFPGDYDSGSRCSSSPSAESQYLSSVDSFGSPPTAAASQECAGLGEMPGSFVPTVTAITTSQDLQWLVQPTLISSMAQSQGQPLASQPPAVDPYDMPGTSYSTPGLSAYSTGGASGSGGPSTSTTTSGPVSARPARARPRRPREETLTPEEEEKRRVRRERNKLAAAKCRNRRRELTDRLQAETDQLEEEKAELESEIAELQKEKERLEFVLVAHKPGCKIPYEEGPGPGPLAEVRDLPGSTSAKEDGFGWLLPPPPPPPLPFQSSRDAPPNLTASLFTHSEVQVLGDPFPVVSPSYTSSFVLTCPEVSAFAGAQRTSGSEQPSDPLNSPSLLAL

Row | SMILES | activation
1 | C[C@@]1([C@@H](NP(=O)(c2ccccc2)c2ccccc2)c2ccccc2)C[C@H]1CCO | 0.415% (inactive)
2 | O=c1[nH]c(CN2CC=C(c3ccccc3)CC2)nc2scc(-c3cccs3)c12 | 35.5% (active)
3 | Cc1ccc(CN2CCCC(C(=O)c3ccc4c(c3)OCO4)C2)cc1C (stereo not given) | -3% (inactive)
4 | OC(Cn1c2ccccc2c2ccccc21)C[n+]1ccccc1 (stereo not given) | 20.4% (active)
5 | O=C(c1ccccc1)C(O)(CN1CCCCC1)c1ccccc1 (stereo not given) | -1.99% (inactive)
6 | CC1([N+](=O)[O-])COP(=O)(Nc2ccc(F)cc2)OC1 (stereo not given) | 2.39% (inactive)
7 | N#Cc1ccc(Cn2cc(C(=O)c3ccco3)c3ccccc32)cc1 | -7.9% (inactive)
8 | C=CCN1C(=O)C2(C(C(=O)OCC)=C(N)Oc3c2c(=O)oc2ccccc32)c2ccccc21 (stereo not given) | -8.76% (inactive)
9 | COC(=O)C1=C(c2cccc(OCc3ccccc3)c2)C[C@@H]2CC[C@H]1N2C(=O)NNCc1ccccc1 | -6.41% (inactive)
10 | CCN1CCN(c2nc3c(c(=O)[nH]2)CCC3)CC1 | -2.7% (inactive)
